Laboratory results: PubChem BioAssay (NCATS)
Results filed as inconclusive are left out. The source made the active and inactive calls. Calls follow the shape of the dose curve; as a rule, active = well fitted curve in the direction sought with a large enough effect; inconclusive = small, poorly fitted or top-dose-only effect, or another doubt; inactive = no such curve, though single readings can be large; an effect the other way counts as inactive or inconclusive.

Legend:
[1] = Cellular Toxicity (caspase-3) Mesangial (AID 660); conditions: mesangial cells, normalized: DMSO 0%, 100 µM tamoxifen 100%; at 91.7 µM (top of the series);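 also: combined caspase 3 and 7 activity read by Caspase-Glo luminescence; cells exposed to compound for 16 h before the caspase read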
Outline: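 Seed cells derived from normal human renal glomeruli, incubate 5 h, add compounds across concentrations and incubate 16 h at 37 °C. Caspase 3/7 activation is then quantified by luciferase light, with AC50 derived by Hill modeling.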

[2] = Cellular Toxicity (caspase-3) SK-N-SH (AID 661);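 also: 0% = DMSO basal and 100% = 10 µM staurosporine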
Outline: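 Cells were seeded and incubated 5 hr at 37 °C, dosed with compound over a concentration range for 16 hr, then given Caspase-Glo 3/7 reagent for 1 hr at room temperature before luminescence reading.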

[3] = Cellular Toxicity (caspase-3) H-4-II-E (AID 663); conditions: H-4-II-E rat hepatoma, scaled: DMSO 0%, 100 µM tamoxifen 100%; at 92.2 µM (top of the series);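 also: cells exposed to compound for 16 hr before readout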
Outline: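 Caspase 3/7 activation measured by luminescent aminoluciferin substrate cleavage after 16 hr compound treatment of H-4-II-E cells in complete medium. Increase normalized between DMSO (basal) and 100 uM tamoxifen (100%); Hill-equation AC50 from concentration-response.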

[4] = Cellular Toxicity (caspase-3) Hek293 (AID 664); conditions: HEK293 caspase-3 activation, DMSO = 0%, 100 µM tamoxifen = 100%; at 92.2 µM (top of the series);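 also: cells exposed to compound for 16 h at 37 °C before readout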
Outline: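 qHTS, HEK293 (human embryonic kidney), 16 h cpd exposure in complete medium. Caspase-3/7 activation = luminescence increase; normalized to DMSO/100 uM tamoxifen; Hill-fit AC50.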

[5] = Cellular Toxicity (caspase-3) N2a (AID 665);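 also: compound exposure lasted 16 h at 37 °C before readout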
Outline: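 Caspase-3/7 activation, measured as increased luminescence from aminoluciferin release, is quantified in mouse N2a cells exposed to compounds for 16 h. Values are normalized to DMSO and 10 uM staurosporine, with AC50 derived by Hill modelling.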

[6] = Cellular Toxicity (caspase-3) NIH 3T3 (AID 666);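 also: 0% = DMSO basal and 100% = 100 µM tamoxifen stimulation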
Outline: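 Cells were plated at 1000 per well and incubated 5 hr at 37°C, then compound was added for 16 hr. Caspase-Glo 3/7 reagent followed for 20 min at room temperature before luminescence was read.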

[7] = Cellular Toxicity (caspase-3) Renal Proximal Tubule (AID 667); conditions: Potency: caspase-3 activation;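 also: cells exposed to compound for 16 hours at 37 °C before detection; 0% = DMSO basal and 100% = 10 µM staurosporine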
Outline: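 Luminescent caspase 3/7 signal from peptide-aminoluciferin cleavage measures apoptosis in freshly isolated rat kidney proximal tubule cells after 16 h compound exposure. Concentration-response data are normalized to DMSO and 10 uM staurosporine, and AC50 values come from Hill equation fits.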

[8] = Cell Viability - LYMP2-001 (AID 921);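 also: 0% = DMSO only and full inhibition = tetraoctylammonium bromide control wells; nearly all actives have a fitted effect of over 70% in size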
Outline: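 CellTiter-Glo luminescence (intracellular ATP) after 24 hr compound exposure at 37 C, 2500 lymphoblastoid cells/well in complete medium. AC50 fitted with standard Hill equation; tetraoctylammonium bromide positive control.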

[9] = MultiTox-Fluor Cytotoxicity Assay - LYMP1-001 - Dead Cells (AID 946)
Outline: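 Cytotoxicity as increased dead-cell protease fluorescence (bis-AAF-R110, 485/520 nm), read 60 min after MultiTox-Fluor reagent. Human lymphoblastoid line exposed 16 h; Hill-fitted AC50, with DMSO as 0% and 15 uM tetraoctylammonium bromide as 100%.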

[10] = MultiTox-Fluor Cytotoxicity Assay - LYMP1-001 - Live Cells (AID 947);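 also: 0% = DMSO only and full inhibition = tetraoctylammonium bromide control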
[11] = Cell Viability - LYMP1-002 - Assay at 16 hr (AID 948);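 also: 0% = DMSO alone and full effect = 92 µM tetraoctylammonium bromide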
Outline: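 LYMP1-002 human lymphoblastoid cells, 2500/well; 5 hr 37 C; cpd 16 hr 37 C; CellTiter-Glo 30 min RT; luminescence (ATP). Concentration-response, Hill-fit AC50. Pos ctrl tetraoctylammonium bromide.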

[12] = MultiTox-Fluor Cytotoxicity Assay - LYMP1-002 - Live Cells (AID 955); also: % is scaled to controls: 0 for no effect and ±100 for the full control effect
Outline: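 Cells were seeded at 2500 per well and incubated 5 hr. Compounds were then added for 16 hr at 37 C, followed by MultiTox-Fluor reagent for 60 min at room temperature and fluorescence reading of viable-cell protease signal.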

[13] = MultiTox-Fluor Cytotoxicity Assay - LYMP1-003 - Dead Cells (AID 961); also: nearly all actives have a fitted effect of over 70% in size
Outline: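 Dead-cell protease release, detected as bis-AAF-R110 fluorescence at 485/520 nm, was measured in LYMP1-003 cells after 16 h compound treatment at 37 C. AC50 values came from Hill-modeled qHTS curves normalized to DMSO (0%) and 15 uM tetraoctylammonium bromide (100%).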

[14] = MultiTox-Fluor Cytotoxicity Assay - LYMP1-003 - Live Cells (AID 962);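 also: cells exposed to compound for 16 hours at 37 °C; 0% = DMSO only and full loss = 92 µM tetraoctylammonium bromide; cytotoxic hits lower the live-cell protease signal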
Outline: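 Acute cytotoxicity is scored as a drop in live-cell protease activity in human lymphoblastoid LYMP1-003 cells after 16 hr compound exposure at 37 C. AC50 values come from Hill-equation modelling of concentration-response data.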

[15] = Cell Viability - LYMP1-003 - Assay at 24 hr (AID 963);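 also: plate controls were DMSO only for no effect and tetraoctylammonium bromide positive control for full effect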
Outline: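 Cytotoxicity is scored as a concentration-dependent fall in ATP-linked luciferase signal in human lymphoblastoid LYMP1-003 cells treated 24 hr at 37 C in complete culture medium.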

[16] = Cell Viability - LYMP1-003 - Assay at 40 hr (AID 964); also: % is scaled to controls: 0 for no effect and ±100 for the full control effect; nearly all actives have a fitted effect of over 60% in size
Outline: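 Luminescent ATP signal (CellTiter-Glo) served as the viability read-out after 40 hr compound treatment of human lymphoblastoid LYMP1-003 cells at 37 C. Decreases in ATP were fitted with the Hill equation to give AC50.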

[17] = Cell Viability - LYMP2-003 (AID 965);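 also: cells exposed to compounds for 24 h before reading; 0% = DMSO only and full effect = 92 µM tetraoctylammonium bromide; nearly all actives have a fitted effect of over 50% in size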
Outline: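 CellTiter-Glo luminescence (cellular ATP) after 24 h compound exposure at 37 C in complete medium; 2500 cells/well, 5 h settling beforehand. Concentration-response fitted to standard Hill equation for AC50. Tetraoctylammonium bromide served as positive control.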

[18] = Cell Viability - LYMP2-004 (AID 966);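 also: plate controls were DMSO only for no effect and tetraoctylammonium bromide control for full effect; nearly all actives have a fitted effect of over 65% in size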
Outline: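 qHTS cytotoxicity: human lymphoblastoid line, 24 hr compound treatment, 37 C, complete medium. Viability read as cellular ATP via luciferase luminescence; tetraoctylammonium bromide served as positive control.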

[19] = biological target: Cytochrome P450 3A4 (Homo sapiens) (UniProt P08684); assay: qHTS Assay for Inhibitors and Substrates of Cytochrome P450 3A4 (AID 884); also: % is scaled to controls: 0 for no effect and ±100 for the full control effect; nearly all actives have a fitted effect of over 50% in size
Chain of Cytochrome P450 3A4 (Homo sapiens) (P08684 whole entry, looked up): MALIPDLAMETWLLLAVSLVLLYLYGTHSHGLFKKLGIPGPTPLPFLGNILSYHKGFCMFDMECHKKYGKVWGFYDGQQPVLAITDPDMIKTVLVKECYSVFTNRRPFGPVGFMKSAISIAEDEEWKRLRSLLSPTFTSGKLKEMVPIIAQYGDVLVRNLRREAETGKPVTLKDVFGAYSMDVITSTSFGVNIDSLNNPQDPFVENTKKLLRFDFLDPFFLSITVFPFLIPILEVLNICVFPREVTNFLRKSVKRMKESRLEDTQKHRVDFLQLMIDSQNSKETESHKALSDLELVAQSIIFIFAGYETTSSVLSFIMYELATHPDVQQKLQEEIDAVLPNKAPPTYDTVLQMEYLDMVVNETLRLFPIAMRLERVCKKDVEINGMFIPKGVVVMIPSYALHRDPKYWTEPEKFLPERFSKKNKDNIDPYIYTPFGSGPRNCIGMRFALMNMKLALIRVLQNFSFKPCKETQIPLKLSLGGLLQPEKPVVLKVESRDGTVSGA
Outline: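 Luminescent readout of luciferin produced by CYP3A4 (20 nM) dealkylation of Luciferin-PPXE, 25 uM (its KM). NADPH-driven reaction ran 60 min at RT after 10 min compound preincubation; data scaled to 57 uM ketoconazole as 100% inhibition.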

[20] = MultiTox-Fluor Cytotoxicity Assay - LYMP1-002 - Dead Cells (AID 960); also: nearly all actives have a fitted effect of over 60% in size
Outline: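 Cells were plated, rested 5 hr, then treated with compound dilution series for 16 hr at 37 C. After adding substrate reagent and 60 min at room temperature, dead-cell protease fluorescence gave concentration-response curves fitted by the Hill equation.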

O=C1OC(=O)c2c(Cl)c(Cl)c(Cl)c(Cl)c21
inactive: caspase-3 activation [1] -0.0678% | outcome [2] | caspase-3 activation [3] -0.63% | caspase-3 activation [4] 1.4% | outcome [5] | outcome [6] | Potency [7] | Potency [8] | outcome [9] | outcome [10] | outcome [11] | outcome [12] | Potency [13] | Potency [14] | Potency [15] | Potency [16] | Potency [17] | Potency [18]

Nc1cccc(C(F)(F)F)c1
inactive: caspase-3 activation [1] 2.31% | outcome [2] | caspase-3 activation [3] -0.107% | caspase-3 activation [4] 2.75% | outcome [5] | outcome [6] | Potency [7] | Potency [19] | outcome [9] | outcome [10] | outcome [11] | outcome [12] | outcome [20] | Potency [14] | Potency [15] | Potency [16] | Potency [17] | Potency [18]

Cc1ccc(Cl)cc1N
inactive: caspase-3 activation [1] -0.617% | outcome [2] | caspase-3 activation [3] -0.363% | caspase-3 activation [4] -3.36% | outcome [5] | outcome [6] | Potency [7] | Potency [8] | outcome [9] | outcome [11] | outcome [12] | outcome [20] | Potency [13] | Potency [14] | Potency [15] | Potency [16] | Potency [17]

CCCCCCCCC/C=C/CC1CC(=O)OC1=O (stereo not drawn)
inactive: caspase-3 activation [1] 0.816% | outcome [2] | caspase-3 activation [3] 1.69% | caspase-3 activation [4] 5.74% | outcome [5] | outcome [6] | Potency [7] | Potency [8] | outcome [9] | outcome [10] | outcome [11] | outcome [12] | Potency [13] | Potency [14] | Potency [15] | Potency [16] | Potency [17] | Potency [18]

CCCCCCC=O
inactive: caspase-3 activation [1] -0.687% | outcome [2] | caspase-3 activation [3] 1.06% | caspase-3 activation [4] -2.62% | outcome [5] | outcome [6] | Potency [7] | Potency [8] | outcome [9] | outcome [10] | outcome [11] | outcome [12] | Potency [14] | Potency [15] | Potency [16] | Potency [17] | Potency [18]

Cc1ccc(C)c([N+](=O)[O-])c1
inactive: caspase-3 activation [1] 0.386% | outcome [2] | caspase-3 activation [3] -0.213% | caspase-3 activation [4] 0.434% | outcome [5] | outcome [6] | Potency [7] | Potency [8] | outcome [9] | outcome [11] | outcome [12] | outcome [20] | Potency [13] | Potency [14] | Potency [15] | Potency [16] | Potency [17] | Potency [18]

Nc1cc([N+](=O)[O-])ccc1C(=O)O
inactive: caspase-3 activation [1] -0.673% | outcome [2] | caspase-3 activation [3] -1.05% | caspase-3 activation [4] -2.97% | outcome [5] | outcome [6] | Potency [7] | Potency [8] | outcome [9] | outcome [10] | outcome [11] | outcome [12] | outcome [20] | Potency [13] | Potency [14] | Potency [15] | Potency [16] | Potency [17] | Potency [18]

c1ccc(Oc2ccccc2)cc1
inactive: caspase-3 activation [1] 0.858% | outcome [2] | caspase-3 activation [3] 0.181% | caspase-3 activation [4] -1.47% | outcome [5] | outcome [6] | Potency [7] | Potency [19] | outcome [9] | outcome [11] | outcome [12] | Potency [13] | Potency [14] | Potency [15] | Potency [16] | Potency [18]

COc1cccc(N)c1
inactive: caspase-3 activation [1] 2% | outcome [2] | caspase-3 activation [3] 4.32% | caspase-3 activation [4] 7.74% | outcome [5] | outcome [6] | Potency [7] | Potency [8] | outcome [9] | outcome [10] | outcome [11] | outcome [12] | outcome [20] | Potency [13] | Potency [14] | Potency [15] | Potency [16] | Potency [17] | Potency [18]

NC(=O)/N=N/C(N)=O
inactive: caspase-3 activation [1] -0.26% | outcome [2] | caspase-3 activation [3] 1.22% | caspase-3 activation [4] -1.75% | outcome [5] | outcome [6] | Potency [7] | Potency [8] | outcome [9] | outcome [11] | outcome [12] | outcome [20] | Potency [14] | Potency [15] | Potency [16] | Potency [17] | Potency [18]

CC(C)(C)OC=O
inactive: caspase-3 activation [1] 1.35% | outcome [2] | caspase-3 activation [3] 0.183% | caspase-3 activation [4] -1.63% | outcome [5] | outcome [6] | Potency [7] | Potency [19] | outcome [9] | outcome [10] | outcome [11] | outcome [12] | outcome [20] | Potency [14] | Potency [15] | Potency [16] | Potency [17]

Cc1ccc(C)o1
inactive: caspase-3 activation [1] -0.182% | outcome [2] | caspase-3 activation [3] -0.53% | caspase-3 activation [4] 0.32% | outcome [5] | outcome [6] | Potency [7] | Potency [19] | outcome [9] | outcome [11] | outcome [12] | outcome [20] | Potency [13] | Potency [14] | Potency [15] | Potency [16] | Potency [17] | Potency [18]

Cc1ccc(C(C)(C)C)cc1
inactive: caspase-3 activation [1] -0.798% | outcome [2] | caspase-3 activation [3] 0.123% | caspase-3 activation [4] -1.91% | outcome [5] | outcome [6] | Potency [7] | Potency [8] | outcome [9] | outcome [11] | outcome [12] | outcome [20] | Potency [13] | Potency [14] | Potency [15] | Potency [16] | Potency [17] | Potency [18]

COc1cccc2sc(N)nc12
inactive: caspase-3 activation [1] 1.13% | outcome [2] | caspase-3 activation [3] 0.718% | caspase-3 activation [4] -1.25% | outcome [5] | outcome [6] | Potency [7] | Potency [8] | outcome [9] | outcome [10] | outcome [11] | outcome [12] | Potency [13] | Potency [14] | Potency [15] | Potency [16] | Potency [17] | Potency [18]
